Consider 40 compounds from PubChem BioAssay (Tox21).

Several values for one entry are separate records, joined by “and”; a condition that tells them apart may be missing. Equal entries are not always repeated. Results filed as inconclusive are left out. A call without a number means that no potency is given here. Activity calls are given as the source filed them. Calls follow the shape of the full dose curve.
Potency is read from the fitted curve at half-maximal effect.

In the assay the target is Acetylcholinesterase (Homo sapiens) (UniProt P22303). The assay is described as follows: Acetylcholinesterase (AChE) small molecule antagonists: colormetric cell-based qHTS assay (AID 1347395). Also: nearly all actives have a fitted effect of over 30% in size. The following applies: SH-SY5Y cells AChE activity, colorimetric (Ellman); series mostly up to 115 µM. The text has this: National Center for Advancing Translational Sciences [NCATS]
Acetylcholinesterase (Homo sapiens), sequence (P22303 whole entry, looked up): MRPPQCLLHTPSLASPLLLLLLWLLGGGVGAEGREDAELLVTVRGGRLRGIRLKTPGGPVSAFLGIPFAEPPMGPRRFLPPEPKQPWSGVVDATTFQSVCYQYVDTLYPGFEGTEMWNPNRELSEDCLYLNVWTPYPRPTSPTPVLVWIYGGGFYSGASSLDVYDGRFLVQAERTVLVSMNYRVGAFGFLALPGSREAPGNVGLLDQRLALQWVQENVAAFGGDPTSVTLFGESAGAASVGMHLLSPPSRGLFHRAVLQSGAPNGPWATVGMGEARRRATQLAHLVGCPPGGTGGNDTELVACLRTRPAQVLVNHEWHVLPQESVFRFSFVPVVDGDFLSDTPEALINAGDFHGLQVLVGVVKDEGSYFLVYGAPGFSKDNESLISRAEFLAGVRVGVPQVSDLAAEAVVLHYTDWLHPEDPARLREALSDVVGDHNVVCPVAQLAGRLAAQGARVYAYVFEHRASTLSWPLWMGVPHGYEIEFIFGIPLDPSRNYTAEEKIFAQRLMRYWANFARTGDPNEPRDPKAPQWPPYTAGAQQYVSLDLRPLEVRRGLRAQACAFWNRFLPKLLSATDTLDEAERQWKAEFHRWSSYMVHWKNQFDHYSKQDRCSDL
Division of Preclinical Innovation [DPI]
U.S. Environmental Protection Agency [EPA]
National Institutes of Environmental Health Sciences [NIEHS]
National Toxicology Program [NTP]
U.S. Food and Drug Administration [FDA]
Acetylcholinesterase (AChE) is the primary cholinesterase in the body that hydrolyzes a key neurotransmitter, acetylcholine. Inhibition of AChE activity can lead to neurotoxicity. The known inhibitors include organophosphorous pesticides (OP), chemical warfare agents, drugs, and various phytochemicals.
A homogenous cell-based assay using the Amplite Colormetric acetylcholinesterase assay kit (AAT Bioquest, Sunnyvale, CA) was used to evaluate the chemicals in the Tox21 10K library that inhibit AChE activity. The assay uses 5, 5-dithiobis-(2-nitrobenzoic acid) (DTNB) to quantify the thiocholine produced from the hydrolysis of acetylthiocholine by AChE from the SH-SY5Y cells.
Tox21 Assay Protocol Summary:
For the cell-based AChE assay, 2,000 SH-SY5Y cells in 4 uL/well were dispensed into black, clear-bottom 1536-well plates using a Multidrop Combi dispenser (Thermo Scientific, MA). The assay plates were incubated overnight at 37 C to allow cells to attach to the wells, followed by the transfer of 23 nL of compound or DMSO (vehicle control) by a Pintool Station (Wako Automation, CA). The plates were incubated for 30 min at 37 C and 5% CO2, followed by the addition of 4 uL of detection cocktail solution (DTNB, acetylthiocholine) into each well using a Flying Reagent Dispenser (Beckman Coulter, CA) and then 90 min incubation at 37 C.
On the technique in general: Quantitative high-throughput screening tests each substance at several concentrations.
For the compound `OC[P+](CO)(CO)CO`, the Potency entry was “inactive”.

For the compound `Nc1cc(Cl)cc(C(=O)O)c1Cl`, the Potency entry is “inactive”.

For the compound `C#C[C@]1(O)CC[C@H]2[C@@H]3CCC4=CC(=O)CCC4=C3C=C[C@@]21CC`, the Potency result was “inactive”.

Consider `C[N+]1(CCC(C(N)=O)(c2ccccc2)c2ccccc2)CCCCC1`, for which the Potency result is “inactive”.

Consider `CCC1(C2=NCCN2)Cc2ccccc2O1` (stereo not given), for which the Potency entry is “inactive”.

Consider `CC(C)(C)N(NC(=O)c1ccc(Cl)cc1)C(=O)c1ccccc1`, for which the Potency result is “inactive”.

With `CN(C1CCCCC1)C1CCCCC1`, the Potency result is “inactive”.

As to `CCC(=O)O[C@@H]1C=C2CCC3C(CCC4(C)C3CC[C@@H]4OC(=O)CC)C2CC1` (stereo not given in full), the Potency result was “inactive”.

For `O=C1NC(=O)C(=O)C(=O)N1`, the Potency result is “inactive”.

Take `CCCN(CCC)c1c([N+](=O)[O-])cc(C(C)C)cc1[N+](=O)[O-]`: the Potency entry is “inactive”.

Take `C[Si](Cn1cncn1)(c1ccc(F)cc1)c1ccc(F)cc1`: the Potency entry was “inactive”.

`Cc1nnc(-c2ccccc2)c(=O)n1N`: the Potency result is “inactive”.

As to `C=C(C)C(=O)OCCCCOC(=O)C(=C)C`, the Potency entry is “inactive”.

On to `CN1C[C@H](C(=O)N[C@]2(C)O[C@@]3(O)[C@@H]4CCCN4C(=O)[C@H](Cc4ccccc4)N3C2=O)C=C2c3cccc4[nH]cc(c34)C[C@H]21`, for which the Potency is 1.01 µM (active) and 8.32 µM (active).

Consider `CC(C)(C)NCC(O)c1cc(Cl)c(N)c(C(F)(F)F)c1` (stereo not given), for which the Potency result is “inactive”.

`CCCCC#N`: the Potency result is “inactive”.

As to `O=C(N/N=C/c1ccc([N+](=O)[O-])o1)c1cc([N+](=O)[O-])cc([N+](=O)[O-])c1O`, the Potency entry was “inactive”.

In the case of `COc1ccc(C(O)(c2cncnc2)C2CC2)cc1` (stereo not given), the Potency entry is “inactive”.

Turning to `OCC1CO1` (stereo not given), the Potency result was “inactive”.

With `C[N+]1(CCF)[C@@H]2CC[C@H]1CC(OC(=O)C(O)(c1ccccc1)c1ccccc1)C2` (stereo not given in full), the Potency result was “inactive”.

For the compound `CCN(C(C)=O)c1cccc(-c2ccnc3c(C#N)cnn23)c1`, the Potency entry is “inactive”.

`NNCCO`: the Potency result was “inactive”.

In the case of `SCc1ccccc1`, the Potency result was “inactive”.

As for `C=CCSSCC=C`, the Potency result is “inactive”.

`CCCC[N+]1(C)[C@@H]2CC(OC(=O)[C@H](CO)c3ccccc3)C[C@H]1[C@@H]1O[C@@H]12` (stereo not given in full): the Potency entry was “inactive”.

In the case of `COCc1cnc(C2=NC(C)(C(C)C)C(=O)N2)c(C(=O)O)c1` (stereo not given), the Potency entry was “inactive”.

Regarding `CCCCCCCCP(=O)(O)O`, the Potency result was “inactive”.

In the case of `Nc1c(Br)cc(Br)c2c1C(=O)c1ccccc1C2=O`, the activity, negative = inhibition is 1.8% [at 23.6 µM] (inactive).

In the case of `CN1C(=O)CN=C(c2ccccc2)c2cc([N+](=O)[O-])ccc21`, the Potency result was “inactive”.

Consider `CCOC(=O)c1cn2nc(OP(=S)(OCC)OCC)cc2nc1C`, for which the Potency was 35.6 µM (active).

For `CCCN(CCOc1c(Cl)cc(Cl)cc1Cl)C(=O)n1ccnc1`, the Potency result was “inactive”.

As for `O=[N+]([O-])c1cc(Cl)c(Cl)cc1Cl`, the Potency result was “inactive”.

Take `COc1ccc(C(=O)c2c(C)n(CCN3CCOCC3)c3ccccc23)cc1`: the Potency entry was “inactive”.

On to `CC(C)OC(=O)Cc1ccccc1`, for which the Potency entry was “inactive”.

`COC1=CC(=O)O[C@@H](/C=C/c2ccc3c(c2)OCO3)C1`: the Potency entry is “inactive”.

As to `C#CC(O)(C=CCl)CC` (stereo not given), the Potency result was “inactive”.

Regarding `CC(C)(c1ccccc1)c1cc(-n2nc3ccccc3n2)c(O)c(C(C)(C)c2ccccc2)c1`, the Potency result is “inactive”.

As to `CCC1(CCC(C)C)C(=O)NC(=O)NC1=O`, the Potency entry was “inactive”.

With `O=C([O-])c1ccccn1.O=C([O-])c1ccccn1.O=C([O-])c1ccccn1.[Cr+3]`, the Potency entry is “inactive”.

`Nc1ccc2c(c1)Cc1ccccc1-2`: the Potency result is “inactive”.
